The supplement of paper PMC11732987, “Enantioselective OTUD7B fragment discovery through chemoproteomics screening and high-throughput optimisation” (Communications Chemistry, 2025)

Legend:
Assay in all cases: log2 ratio of Biotin-Ahx-Ub-VS probe labelling (fragment/DMSO); higher = less target engagement (more negative = stronger competition), active = hit call of the paper (q ≤ 0.05, log2 ratio ≤ -1)
Settings in all cases: compound concentration: 200 uM; treatment time: 3 h
USP19 = target: T1, USP19 (UniProt O94966)
T1 sequence (whole entry): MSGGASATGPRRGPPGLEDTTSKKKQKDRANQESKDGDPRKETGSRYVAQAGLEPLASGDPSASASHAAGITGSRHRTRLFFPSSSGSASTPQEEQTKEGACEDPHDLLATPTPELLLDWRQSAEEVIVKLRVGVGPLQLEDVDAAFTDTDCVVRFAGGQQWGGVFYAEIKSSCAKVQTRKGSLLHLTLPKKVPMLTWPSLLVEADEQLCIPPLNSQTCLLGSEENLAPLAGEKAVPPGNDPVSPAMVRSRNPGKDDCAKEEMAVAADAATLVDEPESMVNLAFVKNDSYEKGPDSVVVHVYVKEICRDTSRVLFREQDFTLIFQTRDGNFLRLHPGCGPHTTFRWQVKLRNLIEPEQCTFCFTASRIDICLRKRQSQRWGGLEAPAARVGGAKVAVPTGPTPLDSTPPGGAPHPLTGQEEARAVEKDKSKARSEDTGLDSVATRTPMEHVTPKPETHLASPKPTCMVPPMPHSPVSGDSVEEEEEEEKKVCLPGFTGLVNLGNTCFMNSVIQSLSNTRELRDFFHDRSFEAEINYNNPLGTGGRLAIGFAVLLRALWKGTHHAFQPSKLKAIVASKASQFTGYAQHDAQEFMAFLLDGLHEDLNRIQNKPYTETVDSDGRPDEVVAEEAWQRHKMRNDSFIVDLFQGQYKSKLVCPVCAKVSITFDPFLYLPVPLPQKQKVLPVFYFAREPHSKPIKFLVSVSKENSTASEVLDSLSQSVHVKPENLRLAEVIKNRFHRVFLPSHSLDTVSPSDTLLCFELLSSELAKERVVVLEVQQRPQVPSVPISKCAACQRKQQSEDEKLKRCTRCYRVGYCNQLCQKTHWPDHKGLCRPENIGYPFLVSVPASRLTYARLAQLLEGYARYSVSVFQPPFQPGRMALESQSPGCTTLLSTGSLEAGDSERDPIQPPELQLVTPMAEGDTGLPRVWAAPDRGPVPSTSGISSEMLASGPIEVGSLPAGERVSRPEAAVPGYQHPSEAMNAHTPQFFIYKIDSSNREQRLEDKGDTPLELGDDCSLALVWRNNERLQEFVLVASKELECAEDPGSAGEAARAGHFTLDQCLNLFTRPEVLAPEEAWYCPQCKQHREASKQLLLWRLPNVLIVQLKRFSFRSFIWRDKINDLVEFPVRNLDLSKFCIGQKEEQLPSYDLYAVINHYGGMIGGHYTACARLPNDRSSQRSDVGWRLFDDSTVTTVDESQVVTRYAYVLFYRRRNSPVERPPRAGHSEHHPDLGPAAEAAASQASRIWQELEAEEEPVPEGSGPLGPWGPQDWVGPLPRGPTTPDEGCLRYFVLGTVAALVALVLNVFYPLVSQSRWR
In short: (§1)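 Each value is an average log2 ratio of fragment to vehicle, tested by unpaired t-test. The underlying Spectronaut label-free quantities were global-median-normalised, and only proteins with ≥2 unique peptides were included. Triplicate HEK293T lysate samples (495 µg) were exposed to fragment at 200 µM or vehicle for 3 h, then to Biotin-Ahx-Ub-VS at 0.5 µM final for 1 h, before NeutrAvidin enrichment of labelled DUBs, LysC and trypsin digestion, and diaPASEF LC-MS/MS.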

USP22 = target: T2, USP22 (UniProt Q9UPT9)
T2 sequence (whole entry): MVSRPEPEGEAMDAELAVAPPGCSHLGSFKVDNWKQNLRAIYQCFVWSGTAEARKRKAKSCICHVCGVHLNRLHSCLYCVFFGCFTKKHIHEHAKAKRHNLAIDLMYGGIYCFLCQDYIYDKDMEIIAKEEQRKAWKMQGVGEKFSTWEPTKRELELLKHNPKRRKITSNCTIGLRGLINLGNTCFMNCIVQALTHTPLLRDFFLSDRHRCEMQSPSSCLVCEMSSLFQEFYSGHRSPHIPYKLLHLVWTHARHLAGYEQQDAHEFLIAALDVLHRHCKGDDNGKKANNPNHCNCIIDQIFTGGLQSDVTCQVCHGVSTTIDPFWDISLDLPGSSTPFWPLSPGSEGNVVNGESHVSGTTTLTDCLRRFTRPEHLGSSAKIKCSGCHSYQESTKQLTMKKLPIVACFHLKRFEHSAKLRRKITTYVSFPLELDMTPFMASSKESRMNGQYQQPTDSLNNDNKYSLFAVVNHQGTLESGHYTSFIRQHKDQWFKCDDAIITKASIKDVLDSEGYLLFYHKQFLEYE
In short: as §1

USP24 = USP24 (UniProt Q9UPU5)
Chain of USP24 (Q9UPU5 whole entry): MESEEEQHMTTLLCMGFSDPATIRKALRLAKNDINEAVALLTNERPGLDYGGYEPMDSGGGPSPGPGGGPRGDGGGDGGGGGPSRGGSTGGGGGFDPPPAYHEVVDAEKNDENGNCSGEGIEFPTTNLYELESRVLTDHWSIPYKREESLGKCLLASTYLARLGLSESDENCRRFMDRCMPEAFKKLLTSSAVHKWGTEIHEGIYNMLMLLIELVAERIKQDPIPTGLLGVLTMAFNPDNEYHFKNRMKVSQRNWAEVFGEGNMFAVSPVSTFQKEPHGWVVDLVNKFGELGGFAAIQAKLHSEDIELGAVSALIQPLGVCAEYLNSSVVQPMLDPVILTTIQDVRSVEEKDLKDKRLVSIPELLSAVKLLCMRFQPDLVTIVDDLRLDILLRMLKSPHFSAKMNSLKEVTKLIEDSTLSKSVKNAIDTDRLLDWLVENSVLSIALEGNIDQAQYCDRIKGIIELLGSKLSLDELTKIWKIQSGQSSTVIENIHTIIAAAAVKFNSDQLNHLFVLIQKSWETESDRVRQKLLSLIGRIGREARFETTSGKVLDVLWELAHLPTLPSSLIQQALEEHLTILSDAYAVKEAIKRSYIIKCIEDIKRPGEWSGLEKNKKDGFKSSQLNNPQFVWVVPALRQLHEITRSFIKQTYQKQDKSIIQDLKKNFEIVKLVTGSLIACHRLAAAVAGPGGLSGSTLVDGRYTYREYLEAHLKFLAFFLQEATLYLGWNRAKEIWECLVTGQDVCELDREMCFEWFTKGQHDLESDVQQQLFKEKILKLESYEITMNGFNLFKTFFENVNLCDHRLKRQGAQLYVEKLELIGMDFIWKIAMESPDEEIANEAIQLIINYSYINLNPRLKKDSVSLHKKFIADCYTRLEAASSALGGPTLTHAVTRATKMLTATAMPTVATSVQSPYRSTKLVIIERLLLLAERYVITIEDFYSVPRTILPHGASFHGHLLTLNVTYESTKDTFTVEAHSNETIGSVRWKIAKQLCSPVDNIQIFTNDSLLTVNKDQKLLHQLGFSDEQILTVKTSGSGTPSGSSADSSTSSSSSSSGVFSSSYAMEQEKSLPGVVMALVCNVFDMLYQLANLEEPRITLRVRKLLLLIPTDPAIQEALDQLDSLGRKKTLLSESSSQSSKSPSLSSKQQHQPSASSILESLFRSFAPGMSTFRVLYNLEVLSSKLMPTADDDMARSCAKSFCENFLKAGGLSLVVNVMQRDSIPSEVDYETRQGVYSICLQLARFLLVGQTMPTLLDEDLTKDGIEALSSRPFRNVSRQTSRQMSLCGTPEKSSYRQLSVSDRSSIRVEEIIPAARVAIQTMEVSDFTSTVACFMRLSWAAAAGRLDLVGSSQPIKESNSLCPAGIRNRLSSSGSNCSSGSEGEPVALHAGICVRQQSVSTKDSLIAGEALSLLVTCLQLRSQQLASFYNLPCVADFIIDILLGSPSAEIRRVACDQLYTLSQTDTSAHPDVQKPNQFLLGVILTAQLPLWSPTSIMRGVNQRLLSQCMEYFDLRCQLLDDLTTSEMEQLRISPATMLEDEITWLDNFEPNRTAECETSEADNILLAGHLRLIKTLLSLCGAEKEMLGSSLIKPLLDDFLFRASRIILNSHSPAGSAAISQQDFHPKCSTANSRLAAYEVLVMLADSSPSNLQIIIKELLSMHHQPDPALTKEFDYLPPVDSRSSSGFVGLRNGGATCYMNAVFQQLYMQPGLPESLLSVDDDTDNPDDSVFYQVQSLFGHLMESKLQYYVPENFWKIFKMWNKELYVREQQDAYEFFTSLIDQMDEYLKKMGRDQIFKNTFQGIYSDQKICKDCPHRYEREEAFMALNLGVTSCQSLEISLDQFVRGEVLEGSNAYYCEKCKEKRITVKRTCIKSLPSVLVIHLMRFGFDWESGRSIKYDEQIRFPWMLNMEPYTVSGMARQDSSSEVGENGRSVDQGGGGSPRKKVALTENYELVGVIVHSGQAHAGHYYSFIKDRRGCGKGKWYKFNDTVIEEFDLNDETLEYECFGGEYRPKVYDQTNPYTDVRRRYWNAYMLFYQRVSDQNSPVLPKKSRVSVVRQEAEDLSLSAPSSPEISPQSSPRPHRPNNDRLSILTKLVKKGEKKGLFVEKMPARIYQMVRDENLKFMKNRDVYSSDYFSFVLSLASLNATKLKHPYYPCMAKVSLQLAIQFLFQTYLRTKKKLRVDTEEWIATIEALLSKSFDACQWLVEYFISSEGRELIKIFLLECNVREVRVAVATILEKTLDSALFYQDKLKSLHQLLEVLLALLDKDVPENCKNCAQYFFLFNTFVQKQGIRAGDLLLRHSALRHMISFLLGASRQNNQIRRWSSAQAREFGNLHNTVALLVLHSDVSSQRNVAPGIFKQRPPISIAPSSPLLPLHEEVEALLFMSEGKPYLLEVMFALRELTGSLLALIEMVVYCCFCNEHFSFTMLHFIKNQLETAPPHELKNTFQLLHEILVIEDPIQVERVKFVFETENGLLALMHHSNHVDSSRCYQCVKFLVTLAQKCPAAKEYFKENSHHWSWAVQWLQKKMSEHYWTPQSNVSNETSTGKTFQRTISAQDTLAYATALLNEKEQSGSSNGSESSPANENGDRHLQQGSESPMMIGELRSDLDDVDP
In short: as §1

USP25 = target: T3, USP25 (UniProt Q9UHP3)
T3 sequence (whole entry): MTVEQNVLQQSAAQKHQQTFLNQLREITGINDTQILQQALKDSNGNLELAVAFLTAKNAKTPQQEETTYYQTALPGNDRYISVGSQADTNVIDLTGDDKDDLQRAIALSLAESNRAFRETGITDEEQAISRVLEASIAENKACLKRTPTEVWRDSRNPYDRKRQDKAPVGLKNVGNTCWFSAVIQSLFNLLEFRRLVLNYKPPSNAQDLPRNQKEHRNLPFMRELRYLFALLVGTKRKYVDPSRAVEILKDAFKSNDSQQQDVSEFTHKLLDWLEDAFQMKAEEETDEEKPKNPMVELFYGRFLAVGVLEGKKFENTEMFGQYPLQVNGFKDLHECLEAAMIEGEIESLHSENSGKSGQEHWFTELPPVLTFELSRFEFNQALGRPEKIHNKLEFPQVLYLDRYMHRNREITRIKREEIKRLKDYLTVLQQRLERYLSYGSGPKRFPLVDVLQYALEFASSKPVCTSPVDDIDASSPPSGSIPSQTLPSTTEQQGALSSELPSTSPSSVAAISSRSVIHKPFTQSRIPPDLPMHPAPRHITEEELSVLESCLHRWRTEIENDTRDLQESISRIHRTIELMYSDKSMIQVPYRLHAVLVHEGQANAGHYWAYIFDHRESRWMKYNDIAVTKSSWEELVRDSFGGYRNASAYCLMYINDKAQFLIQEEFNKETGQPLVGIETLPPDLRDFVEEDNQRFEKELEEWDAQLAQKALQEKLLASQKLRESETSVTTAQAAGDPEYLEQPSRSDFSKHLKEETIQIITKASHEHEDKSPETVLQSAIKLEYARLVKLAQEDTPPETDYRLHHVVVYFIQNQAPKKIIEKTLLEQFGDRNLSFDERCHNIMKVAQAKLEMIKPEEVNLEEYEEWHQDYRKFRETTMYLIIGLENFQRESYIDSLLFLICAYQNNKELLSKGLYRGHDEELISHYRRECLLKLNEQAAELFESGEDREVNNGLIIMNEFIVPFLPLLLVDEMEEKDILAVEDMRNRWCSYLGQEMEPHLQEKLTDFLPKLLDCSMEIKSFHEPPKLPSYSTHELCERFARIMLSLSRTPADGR
In short: as §1

USP28 = target: T4, USP28 (UniProt Q96RU2)
T4 sequence (whole entry): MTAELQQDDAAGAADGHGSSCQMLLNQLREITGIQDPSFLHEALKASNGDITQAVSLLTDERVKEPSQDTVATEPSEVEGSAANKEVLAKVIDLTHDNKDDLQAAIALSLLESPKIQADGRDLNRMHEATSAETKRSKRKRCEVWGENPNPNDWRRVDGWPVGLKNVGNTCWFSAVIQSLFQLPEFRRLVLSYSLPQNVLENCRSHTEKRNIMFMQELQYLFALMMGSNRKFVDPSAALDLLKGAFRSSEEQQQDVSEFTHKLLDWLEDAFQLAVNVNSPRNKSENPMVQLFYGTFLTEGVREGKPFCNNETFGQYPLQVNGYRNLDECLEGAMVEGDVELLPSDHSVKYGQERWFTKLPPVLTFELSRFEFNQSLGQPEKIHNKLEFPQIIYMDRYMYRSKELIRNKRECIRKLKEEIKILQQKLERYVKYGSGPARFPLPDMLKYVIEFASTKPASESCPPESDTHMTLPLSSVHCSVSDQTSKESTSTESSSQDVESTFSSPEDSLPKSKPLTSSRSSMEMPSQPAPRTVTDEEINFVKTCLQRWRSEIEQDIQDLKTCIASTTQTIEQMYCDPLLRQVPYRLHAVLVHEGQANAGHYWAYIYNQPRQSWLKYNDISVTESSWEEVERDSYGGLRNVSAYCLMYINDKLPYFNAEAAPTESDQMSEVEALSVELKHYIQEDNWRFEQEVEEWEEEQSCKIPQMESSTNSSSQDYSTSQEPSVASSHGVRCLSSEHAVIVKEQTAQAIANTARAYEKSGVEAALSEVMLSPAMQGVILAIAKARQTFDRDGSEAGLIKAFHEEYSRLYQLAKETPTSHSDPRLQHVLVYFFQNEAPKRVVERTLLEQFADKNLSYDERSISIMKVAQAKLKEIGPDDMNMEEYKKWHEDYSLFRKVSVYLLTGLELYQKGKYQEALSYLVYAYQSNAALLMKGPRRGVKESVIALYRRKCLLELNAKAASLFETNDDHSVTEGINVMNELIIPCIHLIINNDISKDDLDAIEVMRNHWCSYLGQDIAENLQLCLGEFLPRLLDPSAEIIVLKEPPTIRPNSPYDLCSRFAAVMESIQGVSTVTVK
In short: as §1

Measured: log2 ratio of Biotin-Ahx-Ub-VS probe labelling

C/C(=C\CNC(=O)CCl)c1cnn(C)c1.Cl
inactive: USP19 -0.404 | USP22 0.026 | USP24 -0.203 | USP25 -0.578 | USP28 -0.395
